Records with an inconclusive call do not appear. Active and inactive are the calls of the source. Calls come from the whole dose curve; as a rule, active = well fitted curve in the direction sought with a large enough effect; inconclusive = small, poorly fitted or top-dose-only effect, or another doubt; inactive = no such curve, though single readings can be large; an effect the other way counts as inactive or inconclusive.
Columns and labels:
[1] = biological target: Glutathione peroxidase 1 (Homo sapiens) (UniProt P07203); test: Primary qHTS Assay for Inhibitors of Recombinant Selenoprotein Glutathione Peroxidase 1 (GPX1) (AID 1845191); note: nearly all actives have a fitted effect of over 65% in size; for activity, negative = inhibition: % is set by controls: 0 for no effect and ±100 for the full control effect
Sequence of Glutathione peroxidase 1 (Homo sapiens) (P07203 whole entry, looked up): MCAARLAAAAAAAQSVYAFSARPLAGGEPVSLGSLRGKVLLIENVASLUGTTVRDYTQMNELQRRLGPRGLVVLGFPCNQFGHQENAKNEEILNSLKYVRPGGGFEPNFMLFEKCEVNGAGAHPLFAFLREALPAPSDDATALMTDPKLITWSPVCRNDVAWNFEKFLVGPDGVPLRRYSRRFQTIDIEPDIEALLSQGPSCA
Method in brief: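 10 nM GPX1 + cpd, 30 min RT; start w/ 1 mM GSH, 0.5 mM cumene hydroperoxide, 0.5 mM NADPH, 100 nM GR, 0.01% BSA; buffer 50 mM Tris-HCl pH 7.5, 2 mM EDTA, 150 mM NaCl; Fl 340/450, 0 & 15 min.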

[2] = biological target: Phospholipid hydroperoxide glutathione peroxidase GPX4 (Homo sapiens) (UniProt P36969); test: Primary qHTS Assay for Inhibitors of Recombinant Selenoprotein Glutathione Peroxidase 4 (GPX4) (AID 1845192); note: nearly all actives have a fitted effect of over 65% in size; for activity change, negative = inhibition: series mostly up to about 50 µM; % is set by controls: 0 for no effect and ±100 for the full control effect
Sequence of Phospholipid hydroperoxide glutathione peroxidase GPX4 (Homo sapiens) (P36969 whole entry, looked up): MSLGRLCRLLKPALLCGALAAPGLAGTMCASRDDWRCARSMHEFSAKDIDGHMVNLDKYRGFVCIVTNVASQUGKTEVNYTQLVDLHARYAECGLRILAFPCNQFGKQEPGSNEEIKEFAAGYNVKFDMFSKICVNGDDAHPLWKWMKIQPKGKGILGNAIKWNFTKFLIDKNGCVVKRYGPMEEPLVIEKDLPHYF
Method in brief: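 NADPH consumption, followed by fluorescence at 340/450 nm between 0 and 15 min, reports GPX4 activity via coupled glutathione reductase (100 nM). Enzyme 200 nM was pre-exposed to compound 30 min; 0.5 mM cumene hydroperoxide and 1 mM GSH served as substrates.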

[3] = biological target: Luciferin 4-monooxygenase (Photinus pyralis) (UniProt P08659); test: Primary firefly luciferase (FLuc) qHTS assay for identification of artifact compounds. (AID 1845220); note: nearly all actives have a fitted effect of over 60% in size;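 for activity change, negative = inhibition: series mostly up to about 54 µM; plate controls were DMSO vehicle for no effect and no enzyme for full effect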
Method in brief: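 Compounds sat 15 min at room temperature with 10 uM luciferin and 10 uM ATP (pH 7.6 Tris acetate). Firefly luciferase (10 nM final) was then added, and luminescence was read 5 min later. Data normalized to no-enzyme and DMSO controls were Hill-fitted.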

[4] = Primary fluorescence-based thiol-reactive (MSTI) qHTS assay for identification of artifact compounds. (AID 1845221);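 note: series mostly up to about 54 µM; thiol-reactive compounds lower the probe fluorescence signal; nearly all actives have a fitted effect of over 65% in size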
Method in brief: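 Compounds were incubated 1 h at room temperature in the dark with the MSTI probe (4 uM) in PBS pH 7.4, 2% DMSO. Signals were normalized between Acetyl-MSTI and MSTI.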

[5] = system: Nanoluciferase (engineered Oplophorus gracilirostris luciferase); test: Primary Nanoluciferase (NLuc) qHTS assay for identification of artifact compounds. (AID 1845222);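 note: series mostly up to about 54 µM; 0% = DMSO and -100% = no enzyme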
Method in brief: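 Luminescence from secreted NLuc (filtered, 1:55-diluted S16 cell medium) read 5 min after Nano-Glo substrate; compounds preincubated 15 min, RT. Hill fits of inhibition normalized to DMSO and no-enzyme.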

[6] = Primary redox qHTS assay for identification of artifact compounds. (AID 1845223);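 note: 0% = DMSO and 100% = reference compound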
Method in brief: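 Amplex Red (25 uM) and HRP (250 mU/mL) in HBSS, with compounds for 15 min, then 250 uM DTT for 30 min, room temperature, dark. Fluorescence 525/598 nm read; normalized to DMSO and 10 uM DA3003; Hill fit.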

CC1(C)CC[C@]2(C(=O)O[C@@H]3O[C@H](CO)[C@@H](O)[C@H](O)[C@H]3O)CC[C@]3(C)C(=CCC4[C@@]5(C)C[C@@H](O)[C@H](O)[C@](C)(C(=O)O)C5CC[C@]43C)C2C1O (stereo partly specified)
inactive: Potency [1] | Potency [2] | Potency [3] | Potency [4] | Potency [5] | Potency [6]

Cc1cc(N2CCN([C@@H]3CN[C@H](C(=O)N4CCSC4)C3)CC2)n(-c2ccccc2)n1
inactive: Potency [1] | Potency [2] | Potency [3] | Potency [4] | Potency [5] | Potency [6]

C=C1C[C@]23C[C@H]1[C@@H](O)C[C@H]2[C@@]12C=C[C@H](O)[C@@](C)(C(=O)O1)[C@H]2[C@@H]3C(=O)O
inactive: Potency [1] | Potency [2] | Potency [3] | Potency [4] | Potency [5] | Potency [6]

Cc1c[nH]c2nccc(Oc3c(F)cc(Nc4cc(Cl)nc(N)n4)cc3F)c12
inactive: Potency [1] | Potency [2] | Potency [3] | Potency [4] | Potency [5] | Potency [6]

C=C[C@@](C)(O)CC/C=C(\C)C(=O)O[C@@H]1[C@@H]2O[C@]2(C)[C@H]2[C@H](O[C@@H]3O[C@H](CO)[C@@H](O)[C@H](O)[C@H]3O)OC=C[C@@]12O
inactive: Potency [1] | Potency [2] | Potency [3] | Potency [4] | Potency [5] | Potency [6]

COc1ccc(Cl)c(Nc2nc3ccccc3nc2NS(=O)(=O)c2cccc(NC(=O)C(C)(C)N)c2)c1
inactive: Potency [1] | Potency [2] | Potency [3] | Potency [4] | Potency [5] | Potency [6]

COc1c2c(c(C)c3c1C(=O)OC3)OC1(C)CC(O)C34OC(OC)(OC3(C)C)C(O)CC4(C)C1C2 (stereo unspecified)
inactive: Potency [1] | Potency [2] | Potency [3] | Potency [4] | Potency [5] | Potency [6]

CC1=CC2/C=C(\C)CC[C@@H](O)[C@@H](O)[C@@H]3O[C@@H]3C(=O)[C@]23C(=O)N[C@@H](CC(C)C)[C@@H]3[C@@H]1C (stereo partly specified)
inactive: Potency [1] | Potency [2] | Potency [3] | Potency [4] | Potency [5] | Potency [6]

Cc1cnc(NC(=O)Nc2cc(Br)c(C)cc2OCC2CNCCO2)cn1 (stereo unspecified)
inactive: Potency [1] | Potency [2] | Potency [3] | Potency [4] | Potency [5] | Potency [6]

CC1CCCCN1S(=O)(=O)c1ccc(N2CCCC2=O)cc1 (stereo unspecified)
inactive: Potency [1] | Potency [2] | Potency [3] | Potency [4] | Potency [5] | Potency [6]

FC(F)(F)c1ccc(Nc2nc(-c3c(C(F)(F)F)nc4ccccn34)cs2)cc1
inactive: Potency [1] | Potency [2] | Potency [3] | Potency [4] | Potency [5] | Potency [6]

CC1=CC(=O)CC(C)(C)C1/C=C/C(C)O[C@@H]1O[C@H](CO)[C@@H](O)[C@H](O)[C@H]1O[C@@H]1OC[C@](O)(CO)[C@H]1O (stereo partly specified)
inactive: Potency [1] | Potency [2] | Potency [3] | Potency [4] | Potency [5] | Potency [6]

C[C@H](Oc1ccc(S(C)(=O)=O)cc1C(=O)N1CCN(c2ncc(C(F)(F)F)cc2F)CC1)C(F)(F)F
inactive: Potency [1] | Potency [2] | Potency [3] | Potency [4] | Potency [5] | Potency [6]

COc1ccc([C@@]2(O)c3c(ccc(CC=C(C)C)c3O)NC(=O)[C@@H]2OC)cc1
inactive: Potency [1] | Potency [2] | Potency [3] | Potency [4] | Potency [5] | Potency [6]

O=C(CO)[C@@H](O)[C@H](O[C@@H]1O[C@H](CO)[C@H](O)[C@H](O)[C@H]1O)[C@H](O)CO
inactive: Potency [1] | Potency [2] | Potency [3] | Potency [4] | Potency [5] | Potency [6]

C[C@@]1(O)[C@H](O)[C@@H](CO)O[C@H]1n1ccc(N)nc1=O
inactive: Potency [1] | Potency [2] | Potency [3] | Potency [4] | Potency [5] | Potency [6]

C[C@H](C(=O)NC1CCCC1)N(C(=O)Cn1nnc(-c2ccc3c(c2)OCO3)n1)C1CCCCC1
inactive: Potency [1] | Potency [2] | Potency [3] | Potency [4] | Potency [5] | Potency [6]

C[C@H]1CC[C@@]2(OC1)O[C@H]1CC3C4CC[C@H]5C[C@@H](O)[C@H](O)C[C@]5(C)C4=CC(=O)[C@]3(C)[C@H]1[C@@H]2C (stereo partly specified)
inactive: Potency [1] | Potency [2] | Potency [3] | Potency [4] | Potency [5] | Potency [6]

C[C@@H]1O[C@@H](O[C@H]2[C@H](OC(=O)[C@]34CCC(C)(C)C[C@H]3C3=CCC5[C@@]6(C)C[C@H](O)[C@H](O[C@@H]7O[C@H](CO)[C@@H](O)[C@H](O)[C@H]7O)[C@@](C)(CO)C6[C@H](O)C[C@@]5(C)[C@]3(C)C[C@H]4O)OC[C@H](O)[C@@H]2O)[C@H](O)[C@H](O)[C@H]1O[C@@H]1OC[C@@H](O)[C@H](O[C@H]2OC[C@](O)(CO)[C@H]2O)[C@H]1O (stereo partly specified)
inactive: outcome [1] inactive [at 9.52 µM] | activity change, negative = inhibition [2] 1.35% [at 9.73 µM] | activity change, negative = inhibition [3] 2.14% [at 11.6 µM] | activity change, negative = thiol reactive [4] 482% [at 11.5 µM] | activity, negative = inhibition [5] 4.86% [at 11.6 µM] | redox activity (% of DA3003) [6] 4.44% [at 11.5 µM]

C[C@H]1CC(=O)Nc2cccc(-c3cnn(C(C)(C)C)c3)c2N1
inactive: Potency [1] | Potency [2] | Potency [3] | Potency [4] | Potency [5] | Potency [6]

Cc1c(NC(=O)c2cc(C(N)=O)nc3cc(F)ccc23)c(C(F)(F)F)nn1Cc1ccc(C#N)cc1
inactive: Potency [1] | Potency [2] | Potency [3] | Potency [4] | Potency [5] | Potency [6]
